The test system of this assay is VDR:RXRa (NR concentration 270 nM, RXRa partner concentration 90 nM). Description: PBM binding z-score (relative to random genomic background probes); higher = stronger binding; sequences stand for … in GC…GCGATTGACAGCGTAGAATGAAGG
The protocol:
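Protein-binding microarray (Agilent 4x180K custom design, double-stranded 60-nt probes: 5' GC cap, 34-nt variable region, 24-nt constant primer region; full probe sequence given). Purified or IVT nuclear receptor:RXRα heterodimers (3:1 NR:RXRα, mostly 270:90 nM) or homodimers were incubated for 1 h in PBS with 2% milk and no ligand, then detected with Alexa488 antibodies. Fluorescence from o1-orientation probes (~5 replicates averaged) was converted to z-scores against 500 random hg19 background probes. Variable regions are seed direct-repeat (DR0–DR5) sites, all their single-nucleotide variants and half-site ablations.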
In turn, ACTATTAGTTGACTCAGGGCAACCGATACGACGC had a PBM binding z-score of 0.825.
Sequence GCTATTAGTTCAAAGGGCAACCGAATGATTCTCG came in with a PBM binding z-score of 2.63.
Then ACAGACAGGTGTGTGAAGGTAACTCAGCTGGACG, with -0.572.
Then CTACCTAGGTGAACAAGGTCGTTGATTACTATTC, with 5.37.
Then CAAACTAGCTCAAGAGGTCAAAGTCCGCTTCCCG, with 4.96.
ACTATTAGTTGACCTAGGGCAACCGATACGACGC showed a PBM binding z-score of 1.96.
Then CAAACTAGGTCACCGGAAGGTCAAAGACCGCATG, with 5.76.
Then TAGCCTAGGTCATGCGGTCCAGTATAGTGTCGGC, with 4.75.
ATCTCTATGTAAAGTTCAGTGAAAGATCGATAGA showed a PBM binding z-score of 1.26.
In the case of TCTATTAGTTGATTAGGGCACCCGAAACAGCGGA, the PBM binding z-score worked out at 0.698.
Then CCTCGGAGGACAGAAAGTCAGAGCTGTCCGCTTT, with -0.616.
CCGTACGGGTCACTCCAGGTTATAGCATCGGAGT came in with a PBM binding z-score of 4.39.
Then CAAACTAGGTCAAAGCTCAAAGTCGAGCCAACCA, with 1.74; and ATCGAAAAGTCGACGAGGTGAGTATACACCGTTT, with 0.461.
Then TCTTGTAGATCGAGCAGGTTAAGAAAGCCTGAGT, with -0.0222; and CGTCAAAGTTCAAGGTACCGTAACAGAAAGCAGC, with 3.76.
Then ATCTCTAGGTAAAGATAGTTCAGTGGATGCAAAT, with 0.451; and TCTTGTAGATCAACAGGAGGTTAACAAAGATCGA, with 0.812.
In turn, ATATGTAGGTTAAGGGTCAGTCAGGTTGGTTCGC had a PBM binding z-score of 4.37.
Then GCTAGTTGGTCAGTAACAGGTCACACACCGGTCG, with 1.68.
As to TAGCCTAGCTCATTGGGCCAGTATAGTACGCATC, the PBM binding z-score was -0.69.
Then CCGACTGGGGCAAGGTTACCAAAACGCACAGCCA, with 0.129.
Then TAGCCTAGGTCATTCAGGGGCCAGTAAAGAAAGC, with 3.21; and AATACTGGGTCATCGTAGGCCAGAGTACGCACAG, with 2.49.
CAAACTAGGTCAAGCTCAAAGTCGGTTTGTGCCA displayed a PBM binding z-score of 1.7.
Then CCTTACGGGTCACTGACACGTTATAGCATTTGGA, with 3.23; and CGGCCAAGGTCATAGGAGGTCAGTGAAGACAGAT, with 6.19.
CCCACTGGGCCAAAGGTCATTGATTCCAATGCTC: the PBM binding z-score is 4.73.
Then CCTAGTTGGTCTGGAGGTCACACACCGGATATGA, with 4.03.
GCTGCTGGGTCAACTGATGGTCAGCTAAAGCTCG registered a PBM binding z-score of 1.82.
Then AGCACGAGGGCACGCTGAGTTGATAGCAGAGTAG, with 2.17; and CCGAGTAGGTTATGGGGCATTCAAGCAACGGTGA, with -0.183; and CCTGCCAGGTCATGGTCAGCTAATCTACAGTATG, with 2.65.
Then GCATATAGGTAAGACAAGGTGAAAGTCCGATTGT, with 0.0453; and TCTCGGAGGACAGGAAGGTCAGAGCTTTCCAGAG, with 1.57; and CCGACTGGTGCAAAGGTTACCATACTCAGTACGA, with 1.74.
Then ATATGTAGGTTACATCCGGGTGATTCAGGCTATG, with 0.753.
In turn, CGTCCAAGGTCAGAGAGGTTAGTGAATGCCGAGT registered a PBM binding z-score of 5.8.
CCTAGCAGGCCTGGGTCACTCAAGCATTTCGCTT: the PBM binding z-score turned out to be 0.546.
For CCTACTGGGCCAACGTCATTGATCAGTCAAAGCA, the PBM binding z-score was -0.476.

(Values after the supplement of paper PMC6555819.)
